Source: PubChem (National Center for Advancing Translational Sciences (NCATS))
Most compounds without a hit are left out; they make up all but 12% or so of the library.
G9a block: inhibitors of human histone lysine methyltransferase G9a. Q96KQ7. G9a H3K9 monomethylation, AlphaScreen, 2 h. Potency, µM (series often up to 102 µM), actives largely listed as inhibitors. hit rate 8.8% among 350,000; also: nearly all actives have a fitted effect of over 75% in size
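AlphaScreen detection with an anti-monomethyl H3K9 antibody quantified product after a 2 h room-temperature reaction containing 500 nM biotinylated H3K9 peptide, 20 µM SAM and 20 nM enzyme, which had been preincubated 15 min with compound.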
BAZ2B block: BAZ2B (human) inhibition | AID 504333 | Potency, µM (titrated, usually from 114 µM), hits mostly inhibitors | hit rate 4.4% among 360,000 | Q9UIF8 | AlphaScreen BAZ2B-H3K14Ac peptide displacement; also: nearly all actives have a fitted effect of over 60% in size
Target sequence (Q9UIF8 whole entry, looked up): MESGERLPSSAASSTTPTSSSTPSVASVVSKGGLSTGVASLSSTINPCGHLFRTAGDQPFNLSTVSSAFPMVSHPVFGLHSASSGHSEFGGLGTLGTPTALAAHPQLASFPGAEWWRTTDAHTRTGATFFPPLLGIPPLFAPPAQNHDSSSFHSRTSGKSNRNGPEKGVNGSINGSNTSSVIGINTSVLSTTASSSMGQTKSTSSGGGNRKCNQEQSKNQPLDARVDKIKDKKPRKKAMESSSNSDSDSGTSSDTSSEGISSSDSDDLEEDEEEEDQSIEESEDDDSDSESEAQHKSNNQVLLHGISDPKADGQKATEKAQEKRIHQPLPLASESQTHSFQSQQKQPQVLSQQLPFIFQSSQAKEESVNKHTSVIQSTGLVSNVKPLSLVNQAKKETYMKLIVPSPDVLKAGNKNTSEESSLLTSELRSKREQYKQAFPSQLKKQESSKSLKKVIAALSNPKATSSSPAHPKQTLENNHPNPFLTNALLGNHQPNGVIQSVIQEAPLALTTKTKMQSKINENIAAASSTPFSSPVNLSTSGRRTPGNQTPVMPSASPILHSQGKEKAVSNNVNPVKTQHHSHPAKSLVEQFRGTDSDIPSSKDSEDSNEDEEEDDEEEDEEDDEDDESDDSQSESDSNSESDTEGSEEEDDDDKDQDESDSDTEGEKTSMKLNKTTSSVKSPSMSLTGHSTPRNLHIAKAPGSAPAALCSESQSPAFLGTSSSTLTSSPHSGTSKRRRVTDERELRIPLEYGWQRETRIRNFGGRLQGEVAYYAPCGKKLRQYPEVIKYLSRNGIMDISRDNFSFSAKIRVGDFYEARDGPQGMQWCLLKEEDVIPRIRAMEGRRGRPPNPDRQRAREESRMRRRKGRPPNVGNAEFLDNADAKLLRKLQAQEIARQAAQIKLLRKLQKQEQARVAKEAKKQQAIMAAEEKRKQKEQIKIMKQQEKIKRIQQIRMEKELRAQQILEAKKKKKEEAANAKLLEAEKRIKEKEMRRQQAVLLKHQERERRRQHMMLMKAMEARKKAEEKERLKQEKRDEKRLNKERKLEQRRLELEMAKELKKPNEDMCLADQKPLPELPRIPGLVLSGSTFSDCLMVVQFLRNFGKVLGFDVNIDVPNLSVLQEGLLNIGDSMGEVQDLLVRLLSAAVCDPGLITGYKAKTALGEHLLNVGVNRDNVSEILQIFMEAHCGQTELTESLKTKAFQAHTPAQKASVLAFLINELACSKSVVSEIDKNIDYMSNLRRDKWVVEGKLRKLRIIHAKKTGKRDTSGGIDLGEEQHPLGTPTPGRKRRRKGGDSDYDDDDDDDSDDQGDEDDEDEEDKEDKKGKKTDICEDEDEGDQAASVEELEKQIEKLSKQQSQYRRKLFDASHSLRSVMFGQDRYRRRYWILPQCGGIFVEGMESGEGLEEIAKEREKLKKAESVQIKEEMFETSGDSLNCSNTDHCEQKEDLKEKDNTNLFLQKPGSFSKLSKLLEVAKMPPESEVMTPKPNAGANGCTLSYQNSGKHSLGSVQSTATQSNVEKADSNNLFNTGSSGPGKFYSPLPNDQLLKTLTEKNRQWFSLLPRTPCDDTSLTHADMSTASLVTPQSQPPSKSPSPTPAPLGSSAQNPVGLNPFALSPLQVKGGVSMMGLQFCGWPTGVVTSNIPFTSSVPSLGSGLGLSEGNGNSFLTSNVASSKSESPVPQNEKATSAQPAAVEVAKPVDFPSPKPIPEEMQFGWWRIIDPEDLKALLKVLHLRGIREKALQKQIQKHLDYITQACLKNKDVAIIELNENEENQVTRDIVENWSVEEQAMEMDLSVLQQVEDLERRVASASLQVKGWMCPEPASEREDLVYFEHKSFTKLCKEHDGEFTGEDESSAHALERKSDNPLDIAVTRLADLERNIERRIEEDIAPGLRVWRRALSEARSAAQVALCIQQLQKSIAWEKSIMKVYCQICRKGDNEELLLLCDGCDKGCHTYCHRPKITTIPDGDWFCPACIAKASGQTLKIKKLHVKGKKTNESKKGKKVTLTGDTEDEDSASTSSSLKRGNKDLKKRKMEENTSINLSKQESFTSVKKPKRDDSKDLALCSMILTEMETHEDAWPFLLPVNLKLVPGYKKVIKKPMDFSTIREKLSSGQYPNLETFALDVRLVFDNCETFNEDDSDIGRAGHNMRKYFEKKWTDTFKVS
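In this displacement format the biotinylated H3(5-23) peptide acetylated at Lys14 serves as ligand at 50 nM, with BAZ2B at 50 nM in PBS pH 7.4 containing 0.01% Tween-20. Donor and acceptor beads are 10 ug/mL final.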
Sfp PPTase inh: Sfp phosphopantetheinyl transferase inhibition; Biochemical Sfp PPTase activity, qHTS; Q9F4F7; Potency, µM, most hits filed as inhibitors; hit rate 3.5% among 310,000;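 also: the enzyme is Sfp with the accession as filed and its product quenches rhodamine fluorescence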
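Reaction rates are the 30-min fluorescence difference (ex 525, em 598 nm) in wells containing 15 nM Sfp, 5 uM rhodamine-CoA and 12.5 uM BHQ-2-YbbR at pH 7.6 with 10 mM MgCl2.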
L3MBTL1 block: inhibitors of human L3MBTL1; AlphaScreen L3MBTL1–H3K9me1 peptide binding; Q9Y468; hit rate 0.66% among 230,000; Potency, µM (series often up to 57.1 µM), usual class: inhibitors; AID 485360; also: nearly all actives have a fitted effect of over 60% in size
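Read-out is AlphaScreen signal from streptavidin donor and nickel chelate acceptor beads (10 ug/mL final each) bridging L3MBTL1 (50 nM) and biotinylated K9-monomethylated H3(1-15) peptide (75 nM), after 30 min compound exposure at room temperature.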
JMJD2A Tudor inh: blocks the human JMJD2A Tudor domain. AlphaScreen JMJD2A-Tudor / H3K4me3 peptide binding. hit rate 4.4% among 390,000. AID 504339. Potency, µM (top dose mostly 114 µM), most hits filed as inhibitors; also: nearly all actives have a fitted effect of over 50% in size
HP1b binding inh: HP1-beta chromodomain-methylated histone interaction inhibition; P83916; AlphaScreen HP1-beta / biotin-H3K9me3 peptide binding; Potency, µM (titrated, usually from 114 µM), actives largely listed as inhibitors; hit rate 0.56% among 390,000; also: nearly all actives have a fitted effect of over 70% in size
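AlphaScreen: HP1-beta (50 nM) preformed 30 min with biotin-H3(1-18)K9me3 peptide (50 nM) in PBS pH 7.4, 0.01% Tween-20. Compound added for 30 min at RT, then streptavidin donor/nickel chelate acceptor beads (10 ug/mL) for 30 min.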
Large screens that a line does not name were inactive. Calls follow the shape of the dose curve; as a rule, active = well fitted curve in the direction sought with a large enough effect; inconclusive = small, poorly fitted or top-dose-only effect, or another doubt; inactive = no such curve, though single readings can be large; an effect the other way counts as inactive or inconclusive.

Cc1cccc(-n2c(SCc3ccc([N+](=O)[O-])cc3)nnc2-c2c[nH]c3ccccc23)c1	G9a block 44.7µM, JMJD2A Tudor inh inconclusive
CNC(=S)NNC(=O)COc1ccc(C)c(C)c1	G9a block 32µM, JMJD2A Tudor inh 50µM
CC1CCCCC1NCC(=O)NCc1ccc(F)cc1 (stereo unspecified)	G9a block 10µM, BAZ2B block 50µM, JMJD2A Tudor inh 1.3µM, HP1b binding inh inconclusive
CC(=O)N1CCc2cc(S(=O)(=O)CCC(=O)Nc3ccccc3F)ccc21	G9a block inconclusive, JMJD2A Tudor inh 50.1µM (no result: L3MBTL1 block)
CCOc1ccc(NC(=O)C2CCCN(S(=O)(=O)c3c(C)noc3C)C2)cc1 (stereo unspecified)	none (no result: L3MBTL1 block)
COC(=O)N[C@@H](c1cccc(F)c1)C(C(C)=O)C(=O)OC (stereo partly specified)	none (no result: G9a block, BAZ2B block, L3MBTL1 block, JMJD2A Tudor inh, HP1b binding inh)
O=C(Nc1cccc2ncccc12)c1ccc(Cl)cc1	G9a block 7.1µM, BAZ2B block 11µM, L3MBTL1 block inconclusive, JMJD2A Tudor inh 3.2µM, HP1b binding inh inconclusive
O=C(Oc1ccccc1C(=S)N1CCOCC1)c1ccccc1	G9a block 45µM (no result: L3MBTL1 block)
OC(CNc1ccccc1)COc1ccc(OCC(O)CNc2ccccc2)cc1 (stereo unspecified)	G9a block inconclusive, BAZ2B block 50µM, JMJD2A Tudor inh 50µM
CCOC(=O)C1=C(CSc2nc(-c3ccncc3)ccc2C#N)OC(N)=C(C#N)C1c1cccnc1 (stereo unspecified)	G9a block 35µM, Sfp PPTase inh 79µM
CN(C)c1oc(-c2ccco2)nc1S(=O)(=O)c1ccc(Br)cc1	BAZ2B block inconclusive, JMJD2A Tudor inh inconclusive (no result: Sfp PPTase inh)
COc1ccc(CN2CCNC(=O)C2CC(=O)NCC2CCOCC2)c(C)c1C (stereo unspecified)	none (no result: L3MBTL1 block)
O=C1NN(c2ccccc2)C(=O)/C1=C/c1ccc(-c2ccc(Cl)c(C(=O)O)c2)o1	G9a block 18µM, BAZ2B block 50µM, JMJD2A Tudor inh 56µM, HP1b binding inh inconclusive (no result: L3MBTL1 block)
OC[C@H]1NC[C@@H](O)[C@@H](O)[C@H]1O	none (no result: G9a block, BAZ2B block, L3MBTL1 block, JMJD2A Tudor inh, HP1b binding inh)
CCOc1nc2ccccc2cc1C=O	none
Cc1cccc(C)c1NC(=S)/C(=C(\[O-])c1cccs1)[n+]1ccccc1	G9a block 7.94µM, Sfp PPTase inh inconclusive
S=c1[nH]nc(COc2ccc(Cl)cc2)o1	G9a block 4µM, Sfp PPTase inh inconclusive, JMJD2A Tudor inh 79µM
Cc1ccc2c(c1)-c1cc(C)nn1C(c1cc(Br)ccc1O)N2 (stereo unspecified)	none (no result: Sfp PPTase inh, L3MBTL1 block)
O=C(COc1coc(CN2CCN(c3cccc(Cl)c3)CC2)cc1=O)NC1CCCC1	none (no result: Sfp PPTase inh)
CC(=O)c1ccc(NC(=O)Cn2cnc3nc4c(cc3c2=O)CC(C)CC4)cc1 (stereo unspecified)	none (no result: Sfp PPTase inh, L3MBTL1 block)
CSc1ccc(S(=O)(=O)NCC(=O)OCC(=O)N2CC(C)CC(C)C2)cc1[N+](=O)[O-] (stereo unspecified)	G9a block 50µM (no result: Sfp PPTase inh)
CCCCCCCC1CC(/C(C)=N/NC(N)=O)OC1=O (stereo unspecified)	JMJD2A Tudor inh 39.8µM
O=c1cc(-c2ccccc2Cl)oc2c(NS(=O)(=O)c3cccs3)ccc(O)c12	none (no result: L3MBTL1 block)
CC[n+]1c(C)sc2c3ccsc3ccc21	G9a block 1.6µM, Sfp PPTase inh 1.4µM, JMJD2A Tudor inh 56µM, HP1b binding inh inconclusive (no result: BAZ2B block)
COc1ccc(C(=O)N/C(=C\c2cn(C)c3ccccc23)C(=O)NCCN2CCOCC2)cc1OC	G9a block 50µM, BAZ2B block inconclusive (no result: L3MBTL1 block)
COc1cc(C2c3c([nH]c(=O)[nH]c3=O)Nc3ccc4ccccc4c32)ccc1O (stereo unspecified)	G9a block 50µM, BAZ2B block inconclusive, Sfp PPTase inh inconclusive, L3MBTL1 block inconclusive, JMJD2A Tudor inh inconclusive, HP1b binding inh inconclusive
O=C(OC[C@@H](O)CO)c1ccccc1Nc1ccnc2cc(Cl)ccc12	none (no result: BAZ2B block, L3MBTL1 block, JMJD2A Tudor inh, HP1b binding inh)
Cc1occc1C(=O)NCc1ccccc1	none
Cc1cccc(NC(=S)NC2CCCC2)n1	BAZ2B block inconclusive, Sfp PPTase inh 10µM
CCCN1CCC(NC(=O)CC2C(=O)NCCN2Cc2cccc(OC)c2)CC1 (stereo unspecified)	none (no result: L3MBTL1 block)
Cc1ccc(C)c(OCC(=O)NNC(=O)C2CC2)c1	none (no result: L3MBTL1 block)
